High-throughput results: PubChem BioAssay, Johns Hopkins Ion Channel Center
KCNQ2 pot: enhances the rat KCNQ2 potassium channel; CHO-K1 KCNQ2, FluxOR thallium flux fluorescence; stronger effect = higher value; B-score at 10 µM; actives 0.54% (n = 310,000); O88943;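 active means fluorescence ratio B-score at least 3 SD of library B-scores, with initial fluorescence B-score within 3 of them, cut at about 5.3 in these data; same plate scores as AID 2156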;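 further: B-score of peak minus minimum over baseline fluorescence ratio after K+ and Tl+ stimulus; positive B-score means potentiation of KCNQ2 with more thallium influx and brighter signal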
KCNQ2 inh: KCNQ2 (rat) channel inhibition. O88943. CHO-K1 KCNQ2, FluxOR thallium flux, 20 min; stronger effect = lower value. B-score at 10 µM. actives 1.1% (n = 310,000). AID 2156;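 active means fluorescence ratio B-score at most minus 3 library SDs, with starting brightness B-score within 2 library SDs, cut at about -5.5 in these data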
Kir21 confirm: confirmation of mouse Kir2.1 potassium channel inhibitors; shares compounds with KCNQ2 pot; Kir2.1-expressing cells, FluxOR thallium flux fluorescence; stronger effect = lower value; Tl flux remaining, % of negative control (stronger effect = lower value), % at 10 µM; actives 41% (n = 2,300);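 active means Primary-screen hit whose thallium flux fell at least 3 control SD below untreated wells in both duplicates, with normal baseline fluorescence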;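 further: 0% = blank wells without stimulus and 100% = stimulated no-compound controls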
HEK293 Tl flux: counter-screen for Kir2.1 inhibitors: effect in parental HEK293 cells; shares compounds with KCNQ2 pot; FluxOR thallium flux fluorescence; 0% = unstimulated blank wells; FluxOR signal as % of negative control (100 = no effect), % at 10 µM; actives 19% (n = 2,300);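 active means dye signal at least 3 control SD above or below untreated wells in both duplicates, raw fluorescence within 3, either direction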;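 further: percent is based on the flux ratio of peak minus minimum fluorescence over baseline F0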
CHO-K1 ctr: parental CHO-K1 activity in KCNQ2 potentiator counter-screen. actives 43% (n = 1,200). AID 2282. activity increase over 3SD of controls, % at 10 µM. shares compounds with KCNQ2 pot. parental CHO-K1 cells, FluxOR thallium flux fluorescence; zero = vehicle mean+3SD, 100% = vehicle-minus-blank window;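 active means signal rise of at least 3 SD above the untreated control mean, in both duplicate wells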;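 further: counter screen of KCNQ2 potentiator hits so any rise reflects channel-independent effects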
KCNQ1 pot spec: selectivity of KCNQ2 potentiators: effect on human KCNQ1; shares compounds with KCNQ2 pot; activation over 3SD threshold, % at 10 µM; AID 2283; actives 28% (n = 1,200); CHO KCNQ1 stable, FluxOR thallium flux fluorescence; beyond 3SD, as % of vehicle-control signal;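 active means fluorescence ratio rise of at least 3 SD of vehicle wells above their mean, in both replicate wells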;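 further: 0% = vehicle mean plus 3 SD and 100% = vehicle minus unstimulated blank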
Target sequence (P51787 whole entry, looked up): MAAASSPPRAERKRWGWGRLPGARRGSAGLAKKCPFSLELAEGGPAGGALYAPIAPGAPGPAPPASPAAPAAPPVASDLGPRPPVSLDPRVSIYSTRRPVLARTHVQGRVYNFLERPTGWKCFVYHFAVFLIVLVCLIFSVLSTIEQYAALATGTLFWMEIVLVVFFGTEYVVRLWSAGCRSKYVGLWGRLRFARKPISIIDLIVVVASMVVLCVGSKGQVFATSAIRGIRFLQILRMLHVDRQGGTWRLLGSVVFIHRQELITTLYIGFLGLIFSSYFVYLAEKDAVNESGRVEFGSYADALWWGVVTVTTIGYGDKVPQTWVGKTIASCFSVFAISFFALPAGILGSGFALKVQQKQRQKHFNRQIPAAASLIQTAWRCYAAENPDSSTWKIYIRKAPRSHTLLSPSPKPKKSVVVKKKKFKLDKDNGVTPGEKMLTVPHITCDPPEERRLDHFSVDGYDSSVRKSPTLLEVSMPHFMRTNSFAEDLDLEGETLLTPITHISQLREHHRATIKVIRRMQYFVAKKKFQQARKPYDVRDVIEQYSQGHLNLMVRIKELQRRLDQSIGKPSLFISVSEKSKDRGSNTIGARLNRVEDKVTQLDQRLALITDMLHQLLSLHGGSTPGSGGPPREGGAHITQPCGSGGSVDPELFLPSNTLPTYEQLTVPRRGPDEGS
KCNQ2 pot confirm: rat KCNQ2 channel potentiator confirmation; shares compounds with KCNQ2 pot; CHO-KCNQ2 cells, FluxOR thallium flux fluorescence; potentiation, less the hit threshold, % at 10 µM; actives 68% (n = 1,200);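 active means fluorescence ratio rising 3 SD or more over the vehicle control mean in both replicates, plus primary screen hit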;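 further: peak minus minimum thallium fluorescence divided by baseline after K/Tl stimulus; 0% = vehicle mean plus 3 SD and 100% = vehicle minus unstimulated blank difference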
Kir2-1 sel: mouse Kir2.1 off-target activity of KCNQ2 potentiators; shares compounds with KCNQ2 pot; HEK293 Kir2.1, FluxOR thallium flux fluorescence; activity over 3SD threshold, % at 10 µM; actives 2% (n = 1,200); AID 2345;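 active means fluorescence ratio rise of at least 3 SD above the vehicle-control mean, seen in both replicates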;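 further: 0% = vehicle mean plus 3 SD and 100% = vehicle minus no-stimulus blank window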
KCNQ2 W236L MoA: KCNQ2 potentiators acting on retigabine-insensitive rat KCNQ2 W236L mutant | actives 10% (n = 940) | shares compounds with KCNQ2 pot | current increase over 3SD of negative controls (%), stronger effect = higher value, % at 25 µM | AID 2558 | CHO KCNQ2-W236L, automated patch clamp current;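 active means current increase at least 3 SD of the untreated controls above them in both duplicate recordings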
An asterisk follows results filed as active; i = inactive; nt = no result shown. A selection: hits, their analogues and other compounds. The true share with any hit is near 1.6%.

SMILES	KCNQ2 pot	KCNQ2 inh	Kir21 confirm	HEK293 Tl flux	others
[2H]C([2H])(CCOS(N)(=O)=O)c1ccccc1	0.39	i	nt	nt
Cc1ccc(/C=C/C(=O)N2CC(C)CC(C)C2)o1 (configuration not stated)	6.2*	i	i	i	CHO-K1 ctr=-7;KCNQ1 pot spec=-7;KCNQ2 pot confirm=-1;Kir2-1 sel=-38;KCNQ2 W236L MoA=i
COC(=O)c1sccc1NC(=O)Nc1ccc(F)cc1F	0.65	i	nt	nt
O=C(N1CCOCC1)N(CCN1CCOCC1)Cc1cccc2ccccc12	nt	i	nt	nt
Cc1nc(-c2coc3c(CN(C)C)c(O)ccc3c2=O)cs1	1.1	i	nt	nt
CCOC(=O)c1c(CSC(=N)N)n(C)c2cc(Br)c(OC(C)=O)cc12	nt	i	nt	nt
CCn1c(Sc2ccc([N+](=O)[O-])cn2)nnc1-c1ccco1	nt	i	nt	nt
O=C1CN(C(=O)CCCc2c[nH]c3ccccc23)c2ccccc2N1	nt	i	50%*	i
CC(=O)N1c2c(cc(Br)cc2S(=O)(=O)N2CCN(c3ccccc3F)CC2)CC1C (configuration not stated)	0.1	i	nt	nt
C=CCn1c(SCc2ccccc2)nc2scc(-c3ccc(C)o3)c2c1=O	0.16	i	nt	nt
Cc1cc(C)c(S(=O)(=O)c2cccc(Cl)c2)c(Cl)n1	nt	i	nt	nt
CCC(NC(=S)NC1CCCCC1)c1ccccc1 (configuration not stated)	12*	i	nt	nt	CHO-K1 ctr=-9;KCNQ1 pot spec=-1;KCNQ2 pot confirm=28*;Kir2-1 sel=-59;KCNQ2 W236L MoA=i
COc1cc(/C=C2/SC(=S)N(CC(=O)O)C2=O)ccc1OCC(=O)Nc1ccc(C)c(C)c1	nt	i	i	i
COc1cc(CNc2ccc(NC(C)=O)cc2)ccc1OCc1ccccc1C	5.5*	i	i	i	CHO-K1 ctr=-15;KCNQ1 pot spec=-22;KCNQ2 pot confirm=-16;Kir2-1 sel=-45
COc1cccc(OC)c1C(=O)Nc1ccc(N2CCCC2)cc1	0.05	i	i	i
CCc1ccc2[nH]c(=O)c(C(c3nnnn3Cc3ccc(OC)cc3)N3CCOCC3)cc2c1 (configuration not stated)	nt	i	nt	nt
C/C(=N\NC(=O)c1c[nH]c2ccccc12)c1ccccn1	nt	i	nt	nt
COc1ccc(Nc2ncnc3ccc(C)cc23)cc1	1.1	i	52%*	168%*
CCC(=O)Nc1ccc(N2CCCCC2)c(C(=O)Nc2ccc(OC)cc2)c1	1.3	i	nt	nt
Cc1ccc(SCc2nc3ncccn3c2Br)cc1	0.79	i	nt	nt
COc1cc(NC(=S)N2CCCCC2C)c(OC)cc1Cl (configuration not stated)	nt	i	nt	nt
Cc1ccc(C(C)NC(=O)c2ccncc2)c(C)c1 (configuration not stated)	0.33	i	nt	nt
O=C(CSc1ccc(F)cc1)Nc1ccccc1N1CCOCC1	nt	i	38%*	i
CCn1c(=O)c(C(=O)NCCc2ccc(OC)c(OC)c2)c(O)c2ccccc21	nt	i	nt	nt
O=C(NCCCN1CCOCC1)c1ccc(CSc2ccc(Cl)cc2)cc1	0.59	i	62%*	i
CCOc1cc(CNCC(C)C)cc(Cl)c1OCc1ccccc1	nt	i	20%*	i
Cc1ccc(C2C(C#N)=C(N)OC3=C2C(=O)CCC3)s1 (configuration not stated)	6.5*	i	i	i	CHO-K1 ctr=-4;KCNQ1 pot spec=3.7*;KCNQ2 pot confirm=1.5*;Kir2-1 sel=-49;KCNQ2 W236L MoA=i
Cc1occc1-c1nnc(SCC(=O)O)n1-c1ccccc1	nt	i	nt	nt
CCC(C)n1cnc2c(c1=O)c1nc3ccccc3nc1n2Cc1ccc2c(c1)OCO2 (configuration not stated)	0.06	i	nt	nt
